Assay results reported in PubChem BioAssay (NCI).
The panel holds about 83,000 compounds, 20% with a hit somewhere; the sample as a whole holds those more often.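 Growth was measured after 48 h exposure to one concentration of compound in 96-well plates. Values under 10 count as active.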 A number with no mark means an inactive call. Activity calls are given as the source filed them.

How the values were obtained:
Test in all cases: NCI-60 one-dose screen, 48 h (100 = growth as untreated, 0 = no growth, -100 = all killed)
[1] = tested on: RPMI-8226 leukemia; settings: 10 µM unless noted
[2] = tested on: OVCAR-8 ovarian; settings: 10 µM unless noted
[3] = tested on: OVCAR-5 ovarian; settings: 10 µM unless noted
[4] = tested on: OVCAR-4 ovarian; settings: 10 µM unless noted
[5] = tested on: IGROV1 ovarian; settings: 10 µM unless noted
[6] = tested on: OVCAR-3 ovarian; settings: 10 µM unless noted
[7] = tested on: HS 578T breast; settings: 10 µM unless noted
[8] = tested on: NCI/ADR-RES ovarian; settings: 10 µM unless noted
[9] = tested on: T-47D breast; settings: 10 µM unless noted
[10] = tested on: BT-549 breast; settings: 10 µM unless noted
[11] = tested on: MDA-MB-435 melanoma; settings: 10 µM unless noted
[12] = tested on: SW-620 colon; settings: 10 µM unless noted
[13] = tested on: MCF7 breast; settings: 10 µM
[14] = tested on: HCT-116 colon; settings: 10 µM unless noted
[15] = tested on: HCC-2998 colon; settings: 10 µM unless noted
[16] = tested on: KM12 colon; settings: 10 µM unless noted

| Compound | growth [1] | growth [2] | growth [3] | growth [4] | growth [5] | growth [6] | growth [7] | growth [8] | growth [9] | growth [10] | growth [11] | growth [12] | growth [13] | growth [14] | growth [15] | growth [16] |
| --- | --- | --- | --- | --- | --- | --- | --- | --- | --- | --- | --- | --- | --- | --- | --- | --- |
| COC(=O)C1(C)CCC[C@]2(C)[C@H]3C[C@H]4C(C(C)C)=C[C@]3(CC[C@@H]12)[C@H]1[C@@H]4[C@@H](OCC#CCN2CCOCC2)CC[C@@H]1OCC#CCN1CCOCC1 (stereo partly drawn) | 67.7% | 83.2% | 106% | 64.7% | 70.6% | 86.3% | 86.6% | 74.9% | 64.5% | 97.7% | 92.5% | 94.7% | 77.3% | 81% | 97.4% | 93.2% |
| O=C(/C=C/c1ccc(Cl)cc1)c1ccc(Nc2nc(NCCO)nc(N3CCOCC3)n2)cc1 | 12.3% | 83.6% | 101% | 93% | 84% | 63.1% | 90.7% | 88.9% | 67.1% | 85% | 77.9% | 50.4% | 9.73% (active) | 18.6% | 99% | 28.5% |
| NC(CCc1nc2ccccc2c(=O)[nH]1)C(=O)O (stereo not drawn) | 101% | 104% | 105% | 103% | 99.1% | 119% | 102% | 110% | 108% | 97% | 100% | 102% | 105% | 105% | 107% | 112% |
| Cc1cccc2c(=O)c3c(sc12)c(NCCCNCCO)nc1ccccc13 | -26.5% (active) | 45.4% | 74.4% | 54.3% | 15.1% | 64.5% | 45.4% | 60.5% | 62.7% | 73% | 29.5% | -51.6% (active) | -61% (active) | -30.3% (active) | 12.7% | 33.6% |
| O=C(/C=C/c1ccc(F)cc1)c1ccc(Nc2nc(NCCO)nc(Nc3ccc(Cl)cc3)n2)cc1 | 1.78% (active) | 78.4% | 96.8% | 78.6% | 96.4% | 77% | 86.8% | 87.2% | 41.5% | 72% | 74.5% | 46.3% | 4.3% (active) | 8.67% (active) | 29.9% | 25.5% |
| Cc1cccc2c(=O)c3c(sc12)c(N1CCNCC1)nc1ccccc13 | 7.41% (active) | 83.9% | 90.2% | 73.9% | 33.6% | 63.7% | 73% | 83.1% | 86.9% | 80% | 62.5% | 27.6% | 26.7% | 26.9% | 47.5% | 51.3% |
| COc1ccc2c(c1)C=C1CSCC3=Cc4cc(OC)ccc4OC13O2 | 19.5% | 25.4% | 41.1% | 47.8% | 31.6% | -6.42% (active) | -0.917% (active) | -1.58% (active) | 48.4% | 30.8% | -40% (active) | 33.2% | 19.7% | 9.24% (active) | 9.67% (active) | 16.6% |
| COc1ccc(/C(C#N)=C/c2nc3c(N4CCOCC4)nc(Cl)nc3n2C)cc1OC | -7.23% (active) | 14.5% | 33.3% | -25% (active) | 3.01% (active) | -86.1% (active) | 13.2% | 11.7% | -17.1% (active) | -15.7% (active) | -64.5% (active) | -53.7% (active) | 6.49% (active) | -73.2% (active) | 2.12% (active) | -0.417% (active) |
| COc1ccccc1C1=C(Br)C(=O)c2nc(C)ccc2C1=O | 104% | 96.8% | 110% | 97.8% | 97.3% | 81% | 104% | 107% | 69.6% | 90.4% | 104% | 87.9% | 90.8% | 92.1% | 102% | 103% |
| Fc1ccc(Oc2ccc(Nc3ncnc4onc(-c5ccccc5)c34)cc2)cc1 | 113% | 95.5% | 101% | 102% | 87.6% | 109% | 96.6% | 101% | 94.5% | 78.6% | 103% | 95% | 94.5% | 99.1% | 105% | 99.5% |
| COC(=O)c1c2c(c(C)[n+]([O-])c1C)C(=O)C=C(NCc1ccc(F)c(F)c1)C2=O | -6.01% (active) | -2.54% (active) | -83.1% (active) | -98.7% (active) | -67.3% (active) | -47.2% (active) | -20.4% (active) | -17.5% (active) | -42.5% (active) | -97.2% (active) | -92.2% (active) | -43% (active) | -65.7% (active) | -53.9% (active) | -66.5% (active) | -14.9% (active) |
| COc1cc(/C=C2\Oc3cc(OCCCN4CCCC4)ccc3C2=O)cc(OC)c1 | 49.4% | 56.4% | 89.4% | 75.2% | 51% | -34.6% (active) | 70.2% | 80.8% | 88.8% | 78.3% | 78.9% | 5.52% (active) | 4.85% (active) | -67.3% (active) | 75.7% | 26.3% |
| O=C(c1nc2ccccc2[nH]1)C1C(c2cccc([N+](=O)[O-])c2)C2CC3CCCCC3N2[C@@]12C(=O)Nc1cc(Cl)ccc12 (stereo partly drawn) | 7.96% (active) | 45.1% | 32% | 27.5% | 10.3% | 45.5% | 33.6% | 39.7% | 38.4% | 52.9% | 35.8% | 37.9% | 16.3% | 13% | 23.9% | 32.5% |
| O=c1c(-c2nc3ccccc3[nH]2)cc2ccccc2n1Cc1cn(Cc2ccccc2Cl)nn1 | 12.4% | 50.4% | 78.2% | -22% (active) | 27.9% | 19.8% | 19.2% | 40.6% | 66.4% | 13.3% | 15.1% | 37.5% | 26.2% | 18.2% | 78.3% | 45.5% |
| COC(=O)c1c2c(c(C)[n+]([O-])c1C)C(=O)C=C(NCc1ccccc1)C2=O | -0.203% (active) | 4.33% (active) | -63.3% (active) | -95% (active) | -56.6% (active) | -35.4% (active) | -30.6% (active) | -14% (active) | -34.4% (active) | -67.5% (active) | -89.6% (active) | -27.9% (active) | -62.1% (active) | -12.6% (active) | -34.5% (active) | -10.5% (active) |
| O=C(NCc1ccccc1)C1CN(c2ccc(Cl)cc2)N(c2ccc(Cl)cc2)C1=O (stereo not drawn) | 85.5% | 86.5% | 95.2% | 88.3% | 92.1% | 51.7% | 74.7% | 69.9% | 63.9% | 83.4% | 3.28% (active) | 60.8% | 49.8% | 83.8% | 99.4% | 59.8% |
| O=C(Cn1cc(COc2ncnc3c2cnn3-c2ccccc2)nn1)Nc1cccc2ccccc12 | 93.7% | 87.9% | 98.4% | 76.9% | 102% | 109% | 85.1% | 94.8% | 87.1% | 99.5% | 94% | 99.1% | 85% | 102% | 104% | 93.8% |
| Cn1c(/C=C(\C#N)c2cccc(C(F)(F)F)c2)nc2c(N3CCOCC3)nc(Cl)nc21 | -23.4% (active) | 7.88% (active) | -53.7% (active) | -56.4% (active) | -27.7% (active) | -85% (active) | -12% (active) | 20.1% | -36.6% (active) | -13.1% (active) | -91.5% (active) | -68.8% (active) | -54.1% (active) | -85.5% (active) | 14% | 19.1% |
